Common to all, as to test: DAPPL (digital affinity profiling via proximity ligation, sequencing); 10 mM Tris-HCl pH 7.5, 50 mM NaCl, 1 mM DTT, 4% glycerol, room temperature, 30 min; GST-TFs on glutathione beads, 16-mer random dsDNA library, 0.1% formaldehyde crosslink after washing; high values mean tight binding
The target in one assay is T1, FEV (Homo sapiens, UniProt Q99581 1-238).
T1 sequence: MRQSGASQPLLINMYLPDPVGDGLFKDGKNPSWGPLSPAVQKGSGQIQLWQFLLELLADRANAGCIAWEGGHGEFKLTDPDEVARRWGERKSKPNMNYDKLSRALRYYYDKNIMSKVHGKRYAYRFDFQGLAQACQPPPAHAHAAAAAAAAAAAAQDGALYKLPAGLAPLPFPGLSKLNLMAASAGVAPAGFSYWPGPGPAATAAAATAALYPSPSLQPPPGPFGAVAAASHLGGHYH
To be noted: protein: recombinant; tags: N-terminal GST; dsDNA, one strand shown. The procedure, abridged:
(§1)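 A tag-only sample was pooled with DNA-barcoded human transcription factors that had been expressed in yeast as GST fusions and captured on glutathione beads. The pools were incubated for 30 min at room temperature with 200 nmole of a random double-stranded 16-mer DNA library in Tris/NaCl/DTT/glycerol buffer, then washed, crosslinked with 0.1% formaldehyde, proximity-ligated (BsaI/T4 ligase, 1 h, 37 °C), PCR-amplified and sequenced on an Illumina NextSeq500. Binding signal is each hexamer's read frequency for a factor divided by its frequency for the tag-only sample.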

Another assay has as its target ETV5 (Homo sapiens, UniProt P41161 1-510). The note with it: protein: recombinant; tags: N-terminal GST; dsDNA, one strand shown. The procedure, abridged:
as §1

Another assay deals with HSF1 (Homo sapiens, UniProt Q00613 1-529). The note with it: protein: recombinant; tags: N-terminal GST; chain copies: 3; dsDNA, one strand shown. The gist of the method:
as §1

A further assay concerns the target T2, SPIC (Homo sapiens, UniProt Q8N5J4 1-248).
T2 sequence: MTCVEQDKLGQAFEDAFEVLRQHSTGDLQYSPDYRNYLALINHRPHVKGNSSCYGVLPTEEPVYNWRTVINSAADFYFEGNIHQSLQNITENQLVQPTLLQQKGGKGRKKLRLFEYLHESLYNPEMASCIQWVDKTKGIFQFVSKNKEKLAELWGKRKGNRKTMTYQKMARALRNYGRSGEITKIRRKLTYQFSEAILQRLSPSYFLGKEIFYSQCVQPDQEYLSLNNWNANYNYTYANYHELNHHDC
To be noted: protein: recombinant; tags: N-terminal GST; dsDNA, one strand shown. The gist of the method:
as §1

The target of another assay is ELF4 (Homo sapiens, UniProt Q99607 1-663). To be noted: protein: recombinant; tags: N-terminal GST; dsDNA, one strand shown. The procedure, abridged: as §1
ELF4, sequence (Q99607 whole entry): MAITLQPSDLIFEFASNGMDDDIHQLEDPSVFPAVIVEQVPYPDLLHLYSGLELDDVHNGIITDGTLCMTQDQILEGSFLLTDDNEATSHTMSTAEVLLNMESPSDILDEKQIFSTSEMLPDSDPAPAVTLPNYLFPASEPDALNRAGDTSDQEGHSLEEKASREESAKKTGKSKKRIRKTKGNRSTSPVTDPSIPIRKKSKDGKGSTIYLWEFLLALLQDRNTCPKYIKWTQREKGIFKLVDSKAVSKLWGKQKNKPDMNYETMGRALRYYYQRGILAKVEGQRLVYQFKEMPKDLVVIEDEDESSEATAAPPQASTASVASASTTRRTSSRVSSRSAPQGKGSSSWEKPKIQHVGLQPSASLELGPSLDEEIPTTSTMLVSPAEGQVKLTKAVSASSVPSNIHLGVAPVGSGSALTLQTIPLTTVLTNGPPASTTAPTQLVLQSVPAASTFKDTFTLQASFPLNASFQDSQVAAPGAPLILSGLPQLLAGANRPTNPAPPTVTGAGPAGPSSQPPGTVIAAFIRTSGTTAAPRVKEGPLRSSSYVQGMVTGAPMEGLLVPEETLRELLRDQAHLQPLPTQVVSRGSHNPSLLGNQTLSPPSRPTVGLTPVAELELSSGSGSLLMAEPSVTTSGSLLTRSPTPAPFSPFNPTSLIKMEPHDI
The next assay concerns the target T3, ELK4 (Homo sapiens, UniProt P28324-2 1-405).
T3 sequence: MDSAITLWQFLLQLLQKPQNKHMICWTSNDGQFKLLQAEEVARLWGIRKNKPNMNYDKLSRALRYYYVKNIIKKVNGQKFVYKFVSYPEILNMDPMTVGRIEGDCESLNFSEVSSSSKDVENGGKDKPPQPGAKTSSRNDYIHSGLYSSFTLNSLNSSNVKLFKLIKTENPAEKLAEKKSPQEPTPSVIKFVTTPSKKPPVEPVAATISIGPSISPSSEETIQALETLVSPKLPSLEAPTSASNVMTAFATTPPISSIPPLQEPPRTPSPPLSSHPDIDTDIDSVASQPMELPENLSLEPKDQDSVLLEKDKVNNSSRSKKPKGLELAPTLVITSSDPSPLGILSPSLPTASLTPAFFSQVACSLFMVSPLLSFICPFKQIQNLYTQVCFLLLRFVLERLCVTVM
The note with it: protein: recombinant; tags: N-terminal GST; dsDNA, one strand shown. The gist of the method: as §1

Another assay has as its target T4, ETV2 (Homo sapiens, UniProt O00321 1-342).
T4 sequence: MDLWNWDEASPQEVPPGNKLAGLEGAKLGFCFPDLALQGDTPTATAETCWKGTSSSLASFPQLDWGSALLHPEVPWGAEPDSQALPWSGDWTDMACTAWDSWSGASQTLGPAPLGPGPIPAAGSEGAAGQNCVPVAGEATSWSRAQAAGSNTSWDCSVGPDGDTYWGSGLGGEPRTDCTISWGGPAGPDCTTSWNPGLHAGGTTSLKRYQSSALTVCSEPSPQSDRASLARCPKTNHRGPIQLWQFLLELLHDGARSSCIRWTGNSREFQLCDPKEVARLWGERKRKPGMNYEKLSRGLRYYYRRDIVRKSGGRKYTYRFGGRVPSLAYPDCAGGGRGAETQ
The note with it: protein: recombinant; tags: N-terminal GST; dsDNA, one strand shown. The procedure, abridged: as §1

In a further assay the target is T5, ELF3 (Homo sapiens, UniProt P78545 1-371).
T5 sequence: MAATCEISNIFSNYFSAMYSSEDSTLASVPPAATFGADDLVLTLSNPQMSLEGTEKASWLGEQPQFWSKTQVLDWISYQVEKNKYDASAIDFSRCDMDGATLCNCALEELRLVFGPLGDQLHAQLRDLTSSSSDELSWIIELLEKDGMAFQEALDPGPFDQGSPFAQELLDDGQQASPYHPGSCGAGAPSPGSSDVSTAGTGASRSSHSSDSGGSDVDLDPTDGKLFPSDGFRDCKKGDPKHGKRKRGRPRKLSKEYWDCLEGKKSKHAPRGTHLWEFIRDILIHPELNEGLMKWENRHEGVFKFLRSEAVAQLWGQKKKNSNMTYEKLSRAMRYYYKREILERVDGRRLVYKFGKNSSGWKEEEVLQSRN
The note with it: protein: recombinant; tags: N-terminal GST; dsDNA, one strand shown. The gist of the method:
as §1

Another assay addresses CRX (Homo sapiens, UniProt O43186 1-299). To be noted: protein: recombinant; tags: N-terminal GST; dsDNA, one strand shown. The gist of the method: as §1
A further assay has as its target ETV1 (Homo sapiens, UniProt P50549 1-477). The note with it: protein: recombinant; tags: N-terminal GST; dsDNA, one strand shown. The procedure, abridged:
as §1

ETV1, sequence (P50549 whole entry): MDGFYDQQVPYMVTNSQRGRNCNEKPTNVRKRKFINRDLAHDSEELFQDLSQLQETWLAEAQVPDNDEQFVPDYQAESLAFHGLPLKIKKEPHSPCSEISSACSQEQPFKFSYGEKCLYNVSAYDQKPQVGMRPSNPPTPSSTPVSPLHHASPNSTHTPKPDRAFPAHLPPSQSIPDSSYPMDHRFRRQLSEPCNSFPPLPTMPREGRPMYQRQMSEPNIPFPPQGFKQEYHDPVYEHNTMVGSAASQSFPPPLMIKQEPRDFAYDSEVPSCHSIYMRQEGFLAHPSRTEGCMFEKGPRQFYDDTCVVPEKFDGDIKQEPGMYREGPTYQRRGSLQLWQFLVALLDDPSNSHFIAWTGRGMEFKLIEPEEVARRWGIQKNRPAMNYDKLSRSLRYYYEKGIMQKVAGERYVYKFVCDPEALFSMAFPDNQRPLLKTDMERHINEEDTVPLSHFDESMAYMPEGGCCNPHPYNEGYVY
HSF1, sequence (Q00613 whole entry): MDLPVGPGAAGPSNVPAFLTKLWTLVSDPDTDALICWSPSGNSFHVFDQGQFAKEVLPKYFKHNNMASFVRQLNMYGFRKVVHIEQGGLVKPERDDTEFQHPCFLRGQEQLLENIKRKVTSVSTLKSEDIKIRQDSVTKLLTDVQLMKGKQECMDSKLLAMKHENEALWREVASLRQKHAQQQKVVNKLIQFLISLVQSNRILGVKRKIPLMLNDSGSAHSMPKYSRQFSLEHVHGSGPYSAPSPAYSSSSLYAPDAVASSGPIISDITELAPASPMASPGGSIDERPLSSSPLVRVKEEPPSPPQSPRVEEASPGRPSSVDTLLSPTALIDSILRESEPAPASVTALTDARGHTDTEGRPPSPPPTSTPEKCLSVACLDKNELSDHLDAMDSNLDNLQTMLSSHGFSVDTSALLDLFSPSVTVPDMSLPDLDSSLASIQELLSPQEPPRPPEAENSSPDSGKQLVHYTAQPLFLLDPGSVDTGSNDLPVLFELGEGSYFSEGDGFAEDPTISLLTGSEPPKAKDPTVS
ETV5, sequence (P41161 whole entry): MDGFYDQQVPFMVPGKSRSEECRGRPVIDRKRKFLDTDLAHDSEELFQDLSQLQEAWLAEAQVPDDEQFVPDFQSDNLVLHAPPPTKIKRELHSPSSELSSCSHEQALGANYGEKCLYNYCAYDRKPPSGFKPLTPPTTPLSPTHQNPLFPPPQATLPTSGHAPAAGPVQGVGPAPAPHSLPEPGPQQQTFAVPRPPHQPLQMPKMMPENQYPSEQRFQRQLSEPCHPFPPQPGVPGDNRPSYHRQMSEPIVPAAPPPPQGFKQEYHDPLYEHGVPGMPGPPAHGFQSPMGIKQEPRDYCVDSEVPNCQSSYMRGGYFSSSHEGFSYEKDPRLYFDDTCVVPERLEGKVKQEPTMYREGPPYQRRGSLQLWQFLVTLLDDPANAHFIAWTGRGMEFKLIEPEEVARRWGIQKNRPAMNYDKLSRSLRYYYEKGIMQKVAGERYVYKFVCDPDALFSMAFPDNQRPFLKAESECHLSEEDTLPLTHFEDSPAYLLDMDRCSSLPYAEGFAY
CRX, sequence (O43186 whole entry): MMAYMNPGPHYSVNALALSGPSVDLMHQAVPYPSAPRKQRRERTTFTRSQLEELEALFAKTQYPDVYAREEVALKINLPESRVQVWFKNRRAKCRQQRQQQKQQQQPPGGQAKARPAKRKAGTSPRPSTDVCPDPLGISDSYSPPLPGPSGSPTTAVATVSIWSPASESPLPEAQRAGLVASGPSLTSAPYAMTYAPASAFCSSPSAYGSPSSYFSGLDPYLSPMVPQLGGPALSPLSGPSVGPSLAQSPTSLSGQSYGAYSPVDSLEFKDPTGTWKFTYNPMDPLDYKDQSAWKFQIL

With CTTTGC, the binding signal is 1.19 fold enrichment (6-mer frequency, TF over GST control) in the assay with FEV; 1.32 fold enrichment (6-mer frequency, TF over GST control) in the assay with ETV5; 1.25 fold enrichment (6-mer frequency, TF over GST control) in the assay with HSF1; 1.45 fold enrichment (6-mer frequency, TF over GST control) in the assay with SPIC; 1.36 fold enrichment (6-mer frequency, TF over GST control) in the assay with ELF4; 1.32 fold enrichment (6-mer frequency, TF over GST control) with ELK4. The binding signal with ETV2 was 1.4 fold enrichment (6-mer frequency, TF over GST control); with ELF3, 1.46 fold enrichment (6-mer frequency, TF over GST control); with CRX, 1.33 fold enrichment (6-mer frequency, TF over GST control); in the assay with ETV1, 1.35 fold enrichment (6-mer frequency, TF over GST control).

TTGACT: the binding signal with FEV is 1.15 fold enrichment (6-mer frequency, TF over GST control); with ETV5, 1.13 fold enrichment (6-mer frequency, TF over GST control); with HSF1, 1.12 fold enrichment (6-mer frequency, TF over GST control); with SPIC, 1.15 fold enrichment (6-mer frequency, TF over GST control); in the assay with ELF4 it was 1.21 fold enrichment (6-mer frequency, TF over GST control); in the assay with ELK4, 1.3 fold enrichment (6-mer frequency, TF over GST control). Besides, the binding signal in the assay with ETV2 is 1.27 fold enrichment (6-mer frequency, TF over GST control); with ELF3 it was 1.15 fold enrichment (6-mer frequency, TF over GST control); in the assay with CRX, 1.09 fold enrichment (6-mer frequency, TF over GST control); with ETV1 it was 1.18 fold enrichment (6-mer frequency, TF over GST control).

As for TCGTCT, the binding signal in the assay with FEV was 1.3 fold enrichment (6-mer frequency, TF over GST control); with ETV5 it was 1.33 fold enrichment (6-mer frequency, TF over GST control); with HSF1, 1.46 fold enrichment (6-mer frequency, TF over GST control); with SPIC it was 1.27 fold enrichment (6-mer frequency, TF over GST control); with ELF4, 1.35 fold enrichment (6-mer frequency, TF over GST control); with ELK4 it was 1.32 fold enrichment (6-mer frequency, TF over GST control). For the same sequence, the binding signal was 1.36 fold enrichment (6-mer frequency, TF over GST control) with ETV2; 1.52 fold enrichment (6-mer frequency, TF over GST control) with ELF3; 1.37 fold enrichment (6-mer frequency, TF over GST control) with CRX; 1.41 fold enrichment (6-mer frequency, TF over GST control) with ETV1.

On to TCCTGC, for which the binding signal with FEV was 1.62 fold enrichment (6-mer frequency, TF over GST control); in the assay with ETV5, 1.83 fold enrichment (6-mer frequency, TF over GST control); with HSF1 it was 1.25 fold enrichment (6-mer frequency, TF over GST control); with SPIC it was 1.68 fold enrichment (6-mer frequency, TF over GST control); in the assay with ELF4, 1.56 fold enrichment (6-mer frequency, TF over GST control); with ELK4, 1.36 fold enrichment (6-mer frequency, TF over GST control). Moreover, the binding signal is 1.49 fold enrichment (6-mer frequency, TF over GST control) with ETV2; 1.75 fold enrichment (6-mer frequency, TF over GST control) in the assay with ELF3; 1.26 fold enrichment (6-mer frequency, TF over GST control) with CRX; 1.6 fold enrichment (6-mer frequency, TF over GST control) with ETV1.

Turning to CTCCGG, the binding signal with FEV was 2 fold enrichment (6-mer frequency, TF over GST control); with ETV5, 1.58 fold enrichment (6-mer frequency, TF over GST control); in the assay with HSF1, 1.18 fold enrichment (6-mer frequency, TF over GST control); with SPIC it was 1.92 fold enrichment (6-mer frequency, TF over GST control); in the assay with ELF4, 1.56 fold enrichment (6-mer frequency, TF over GST control); with ELK4, 1.58 fold enrichment (6-mer frequency, TF over GST control). Moreover, the binding signal was 1.48 fold enrichment (6-mer frequency, TF over GST control) in the assay with ETV2; 1.39 fold enrichment (6-mer frequency, TF over GST control) with ELF3; 1.02 fold enrichment (6-mer frequency, TF over GST control) with CRX; 1.64 fold enrichment (6-mer frequency, TF over GST control) in the assay with ETV1.

For the sequence ATATAA, the binding signal was 1.15 fold enrichment (6-mer frequency, TF over GST control) with FEV; 1.15 fold enrichment (6-mer frequency, TF over GST control) with ETV5; 1.34 fold enrichment (6-mer frequency, TF over GST control) in the assay with HSF1; 1.1 fold enrichment (6-mer frequency, TF over GST control) with SPIC; 1.18 fold enrichment (6-mer frequency, TF over GST control) with ELF4; 1.29 fold enrichment (6-mer frequency, TF over GST control) with ELK4. The binding signal with ETV2 was 1.24 fold enrichment (6-mer frequency, TF over GST control); with ELF3, 1.28 fold enrichment (6-mer frequency, TF over GST control); with CRX, 1.68 fold enrichment (6-mer frequency, TF over GST control); with ETV1, 1.16 fold enrichment (6-mer frequency, TF over GST control).

For the sequence ATATCG, the binding signal was 1.1 fold enrichment (6-mer frequency, TF over GST control) with FEV; 1.16 fold enrichment (6-mer frequency, TF over GST control) with ETV5; 1.14 fold enrichment (6-mer frequency, TF over GST control) with HSF1; 1.07 fold enrichment (6-mer frequency, TF over GST control) in the assay with SPIC; 1.22 fold enrichment (6-mer frequency, TF over GST control) in the assay with ELF4; 1.21 fold enrichment (6-mer frequency, TF over GST control) with ELK4. The binding signal in the assay with ETV2 is 1.18 fold enrichment (6-mer frequency, TF over GST control); with ELF3 it was 1.02 fold enrichment (6-mer frequency, TF over GST control); in the assay with CRX it was 1.07 fold enrichment (6-mer frequency, TF over GST control); in the assay with ETV1, 1.22 fold enrichment (6-mer frequency, TF over GST control).

CGATCT: the binding signal was 1.32 fold enrichment (6-mer frequency, TF over GST control) with FEV; 1.36 fold enrichment (6-mer frequency, TF over GST control) with ETV5; 1.54 fold enrichment (6-mer frequency, TF over GST control) in the assay with HSF1; 1.46 fold enrichment (6-mer frequency, TF over GST control) with SPIC; 1.37 fold enrichment (6-mer frequency, TF over GST control) in the assay with ELF4; 1.38 fold enrichment (6-mer frequency, TF over GST control) in the assay with ELK4. Moreover, the binding signal is 1.27 fold enrichment (6-mer frequency, TF over GST control) with ETV2; 1.41 fold enrichment (6-mer frequency, TF over GST control) with ELF3; 1.52 fold enrichment (6-mer frequency, TF over GST control) in the assay with CRX; 1.24 fold enrichment (6-mer frequency, TF over GST control) with ETV1.
